CtBP-E1A blk – inhibitors of CtBP/E1A interaction | AlphaScreen GST-E1A/His-CtBP binding, 1536-well; stronger effect = lower value | activity change, % (concentration not given with the values) | 340,000 tested, 0.49% active | AID 651724; in the data active = activity change below about -65%; inconclusive = mostly about -30% to -63%
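Protein mix (5X: 125 nM each GST-E1A, His-CtBP) was incubated with pinned compound 2 h at 37 deg C in dark, in 50 mM Tris pH 8.0 buffer with 300 mM NaCl. Glutathione donor and nickel acceptor beads followed; AlphaScreen signal read after 1 h.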
DT40 TDP1 no CPT – qHTS for Inhibitors of human tyrosyl-DNA phosphodiesterase 1 (TDP1): qHTS in cells in absence of CPT; 420,000 tested, 15% active; DT40 Tdp1-/- hTDP1 cells, no CPT, ATP luminescence, 48 h; Potency, µM (top dose mostly 46.2 µM), for inactives: top-dose activity change, negative = growth inhibition, actives largely listed as inhibitors; also: potency is read from the fitted curve at half-maximal effect; nearly all actives have a fitted effect of over 55% in size
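Compound effects on proliferation are scored in DT40 Tdp1-/-;hTDP1 cells in the absence of CPT. ATP levels (CellTiter-Glo luminescence) are recorded after a ≥48 hr, 37 °C incubation.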
Six1-Eya2 blk – inhibitors of human Six1/Eya2 interaction | Q15475+O00167 | AlphaScreen GST-Six1/His-Eya2 binding, biochemical; stronger effect = lower value | activity change, % (concentration not given with the values) | 360,000 tested, 0.56% active | AID 651725; in the data active = activity change below about -65%; inconclusive = mostly about -30% to -63%
Target sequence (O00167 whole entry, looked up): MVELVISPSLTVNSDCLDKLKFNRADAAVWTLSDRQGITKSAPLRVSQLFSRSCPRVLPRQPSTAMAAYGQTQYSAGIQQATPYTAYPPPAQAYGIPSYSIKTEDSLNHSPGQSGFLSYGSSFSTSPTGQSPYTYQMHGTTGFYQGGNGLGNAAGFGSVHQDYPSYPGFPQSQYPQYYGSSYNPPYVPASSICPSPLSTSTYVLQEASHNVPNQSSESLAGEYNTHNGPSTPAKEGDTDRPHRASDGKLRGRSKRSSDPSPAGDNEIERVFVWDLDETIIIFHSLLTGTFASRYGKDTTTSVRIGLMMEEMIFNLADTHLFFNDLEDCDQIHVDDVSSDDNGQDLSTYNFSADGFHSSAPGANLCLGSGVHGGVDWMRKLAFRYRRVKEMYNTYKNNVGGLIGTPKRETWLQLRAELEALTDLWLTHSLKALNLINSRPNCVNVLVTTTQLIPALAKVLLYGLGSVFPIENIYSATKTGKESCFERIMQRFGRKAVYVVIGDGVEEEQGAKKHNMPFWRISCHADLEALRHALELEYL
Target sequence (Q15475 whole entry, looked up): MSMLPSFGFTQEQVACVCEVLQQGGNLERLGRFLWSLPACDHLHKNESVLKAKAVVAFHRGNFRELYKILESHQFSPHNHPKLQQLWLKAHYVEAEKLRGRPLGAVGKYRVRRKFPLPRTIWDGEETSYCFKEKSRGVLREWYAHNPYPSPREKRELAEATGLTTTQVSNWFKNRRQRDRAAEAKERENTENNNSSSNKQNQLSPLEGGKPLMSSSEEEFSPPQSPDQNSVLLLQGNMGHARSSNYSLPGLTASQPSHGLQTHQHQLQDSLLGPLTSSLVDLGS
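AlphaScreen luminescence read after one hour at 37 °C in darkness. Pin-transferred compounds met GST-Six1 and His-Eya2 protein (5X stock 250 nM/500 nM) plus glutathione donor and Ni-chelate acceptor beads (5X, 50 ug/mL).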
TDP1 inh – blocks human tyrosyl-DNA phosphodiesterase 1. recombinant TDP1, AlphaScreen DNA substrate cleavage. Potency, µM (highest dose often 130 µM), for the others: at the highest dose activity change, negative = inhibition, most hits filed as inhibitors. Q9NUW8. 350,000 tested, 0.28% active; also: potency is read from the fitted curve at half-maximal effect; nearly all actives have a fitted effect of over 40% in size
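Enzyme-compound mixtures sat 15 min at room temperature, followed by a 5 min reaction with 15 nM final substrate and 10 min with AlphaScreen beads. Recombinant human Tdp1 was used at 1 nM final.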
IL1B secr inh – inflammasome signaling inhibition, IL-1 beta readout; 360,000 tested, 4.7% active; THP-1 LPS/ATP IL-1B secretion, AlphaLISA, 16 h; stronger effect = lower value; AID 743279; activity change, % at 57.5 µM; in the data active = activity change below about -50%; inconclusive = mostly about -30% to -49%
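THP-1 cells pretreated 1 hr with compounds (up to 57.5 uM final), then stimulated with LPS (250 ng/mL final) plus ATP (1.25 mM final); secreted IL-1B measured by AlphaLISA after 16 hr, decreased signal indicating inhibition.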
TDP1 cell CPT – growth inhibition of DT40 Tdp1-/-;hTDP1 cells with camptothecin (screen for TDP1 inhibitors); 420,000 tested, 12% active; Potency, µM (titrated, usually from 46.2 µM), inactives show top-dose activity change, negative = growth inhibition, most hits filed as inhibitors; chicken DT40 Tdp1-/-;hTDP1 cells + 20 nM CPT, ATP luminescence, 48 h; also: potency is read from the fitted curve at half-maximal effect; nearly all actives have a fitted effect of over 55% in size
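Chicken DT40 Tdp1-/- cells complemented with human TDP1, 400 cells/well, exposed to compounds plus 20 nM camptothecin for at least 48 h at 37 C; viability read as ATP content by CellTiter-Glo luminescence.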
* hit, by the source's call; ? = inconclusive; / = no result shown; [ ] = another dose, or the depositor's remark. Hits are enriched below; roughly 18% of the tested compounds scored in any of these assays. Unless noted, calls follow the shape of the dose curve; as a rule, active = well fitted curve in the direction sought with a large enough effect; inconclusive = small, poorly fitted or top-dose-only effect, or another doubt; inactive = no such curve, though single readings can be large; an effect the other way counts as inactive or inconclusive. % is scaled to controls: 0 for no effect and ±100 for the full control effect.

SMILES | CtBP-E1A blk | DT40 TDP1 no CPT | Six1-Eya2 blk | TDP1 inh | IL1B secr inh | TDP1 cell CPT
CCN(C(=O)CCC(=O)N(CC)c1ccccc1)c1ccccc1 | 1 | ? | -3 | 3% | 2 | ?
COc1ccc(-n2nc3c(N4CCCC(C(=O)NCc5ccc(C)cc5)C4)nnc(C)c3c2C)cc1 (stereo not given) | / | 3.3µM* | / | -12% | / | 4.6µM*
Nc1c(C(=O)Nc2ccc(S(=O)(=O)N3CCCC3)cc2)sc2nc3cc4c(cc3cc12)CCC4 | 0 | 6.5µM* | -18 | 1% | 16 | 6.5µM*
O=C(Nc1cc(Cl)ccc1Cl)N1CCCC1 | 16 | 18µM* | -2 | 3% | -26 | 21µM*
CN(Cc1ccccc1)C(=O)c1ccc(Cl)c([N+](=O)[O-])c1 | 9 | ? | 1 | 3% | -90* | ?
CCOc1ccccc1N1CCN(C(=O)CCCc2nc3ccccc3s2)CC1 | -13 | 16µM* | -7 | 1% | 5 | ?
Cc1cc(Cl)n2ncc(-c3ccccc3)c2n1 | -25 | 29µM* | -5 | 8% | -99* | ?
CCN(CC1COc2ccccc2O1)C(=S)NC1CC2CCC1C2 (stereo not given) | -3 | -3% | 3 | 5% | 35 | -5%
CCCn1nnnc1SCC(=O)N1CCCC1 | -8 | -7% | 3 | 7% | 3 | 16%
C=C1CCN([C@@H](Cc2ccccc2)C(=O)NCc2ccc(Cl)cc2)S(=O)(=O)c2ccccc21 | 2 | 21µM* | -4 | / | 0 | ?
Cc1cccn2c(=O)c(/C=C(\C#N)S(=O)(=O)c3ccccc3)c(N3CCN(c4ccccc4)CC3)nc12 | / | ? | -11 | 4% | 19 | -19%
CCCN1CCN(CCCNC(=O)c2cc3c(s2)-c2c(C)cccc2OC3)CC1 | -2 | 26µM* | -1 | 3% | -14 | 23µM*
Cc1cc(C(=O)CSc2nc3ccccc3[nH]2)c(C)n1CC1CCCO1 (stereo not given) | 2 | 5.2µM* | -10 | 9% | -7 | 7.3µM*
NC(=O)c1cc(-c2ccccc2)nc(N2CCOCC2)n1 | -21 | 12µM* | -21 | 3% | -50* | 21µM*
NC(=O)c1ccc(-n2nnnc2SCC(=O)Nc2ccccc2-c2ccccc2)cc1 | -7 | 16µM* | 9 | -6% | -1 | ?
Cc1ccc(-c2c(C(=O)NCCc3ccc(Cl)cc3)oc(=O)c3ccccc23)cc1 | / | ? | / | 0% | / | ?
O=C1CN(C(=O)COC(=O)[C@@H]2CCCN2S(=O)(=O)c2ccc(Cl)cc2)c2ccccc2N1 | -9 | -28% | -15 | 1% | -9 | -40%
COc1ccc(Cl)cc1NC(=O)CSc1nnc(CNC(=O)c2cccs2)o1 | 3 | 1% | 7 | 2% | 31 | 5%
COc1ccc(-c2ccc(C(=O)N3CCN(C)CC3)c3occc23)c(C)c1 | 3 | 6.5µM* | -4 | / | 6 | 15µM*
Cc1ccc(-n2nc(C)c3nc(CCC(=O)Nc4cccc(C)c4C)c(=O)n(C)c32)cc1 | / | -1% | / | 4% | / | -11%
COc1ccc(S(=O)(=O)N(CC(=O)NN=C2CCN(C)CC2)c2cc(Cl)ccc2OC)cc1OC | -1 | 1% | 4 | 3% | 8 | 14%
CN(Cc1ccccc1)C(=O)C1CCN(Cc2cc3ccccc3n2Cc2ccccc2)CC1 | / | ? | / | 5% | / | ?
O=C(N/N=C1\CCS(=O)(=O)c2ccc(F)cc21)c1ccc([N+](=O)[O-])cc1 | / | ? | -5 | / | 10 | ?
COc1cc(OC)c(OC)cc1/C=N/NC(=O)C[n+]1ccccc1 | 3 | -27% | 5 | 3% | -2 | -4%
